Screening results: PubChem BioAssay, Broad Institute
INS-1E GSIS act: GLuc luminescence reporter in INS-1E cells, primary screen for activators of glucose-dependent secretion of insulin; INS-1E GLuc reporter insulin secretion, 2-3 h; activation, % at 16.6 µM; 370,000 compounds, 0.61% hits;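 active = lowest replicate activation of at least 40%, so every replicate reaches that level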
dFosB act-1: activators of delta FosB homodimer, primary screen, biochemical, fluorescence polarization, TAMRA-CDK5 oligo, single point | 340,000 compounds, 0.99% hits | Protein FosB (Mus musculus), P13346 | activation, % at 25 µM | purified delta FosB; percent of positive-control signal above neutral wells;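 active = mean activation above about 17%, with every replicate also reaching it, limit read from the data, passing the limit was not always enough; inconclusive = only one of the two conditions met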
DENV2 CPE: inhibitors of DENV2 cytopathic effect, primary screen, cell-based, plate reader, single concentration. 350,000 compounds, 1.7% hits. CPE inhibition, % at 9.99 µM. AID 651640, 2012. DENV2-infected cells, cytopathic effect rescue; in the data active = CPE inhibition above about 20%, passing the limit was not always enough; inconclusive = no clear call, values can overlap the other calls; tested in BHK-21 cells
RAD54 branch: inhibitors of human RAD54 branch migration, primary screen, biochemical, fluorescence, single point; 360,000 compounds, 0.14% hits; RAD54 Holliday junction branch migration, FAM/BHQ fluorescence; inhibition, % at 10.4 µM; DNA repair and recombination protein RAD54-like (Homo sapiens), Q92698;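 active = mean normalized replicate activity at least 40 and at least half of replicates scoring 40 or more; inconclusive = only one of the two criteria met; inactive = mean below 40 and under half of replicates reaching 40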;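 note: inhibitors cause a drop in the FAM fluorescence signal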
AF4-AF9 inh: inhibitors of AF4 peptide binding to AF9, primary screen, biochemical, AlphaScreen, biotin-AF4 peptide, FLAG-AF9, single point. Protein AF-9 (Homo sapiens), P42568. inhibition, % at 10 µM. AID 651704, 2012. 350,000 compounds, 0.47% hits;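 active = every replicate reaching a set inhibition limit, whatever the replicate mean, cut at about 25% in these data; inconclusive = mean inhibition reaches that limit but some replicates miss it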
Target sequence (P42568 whole entry, looked up): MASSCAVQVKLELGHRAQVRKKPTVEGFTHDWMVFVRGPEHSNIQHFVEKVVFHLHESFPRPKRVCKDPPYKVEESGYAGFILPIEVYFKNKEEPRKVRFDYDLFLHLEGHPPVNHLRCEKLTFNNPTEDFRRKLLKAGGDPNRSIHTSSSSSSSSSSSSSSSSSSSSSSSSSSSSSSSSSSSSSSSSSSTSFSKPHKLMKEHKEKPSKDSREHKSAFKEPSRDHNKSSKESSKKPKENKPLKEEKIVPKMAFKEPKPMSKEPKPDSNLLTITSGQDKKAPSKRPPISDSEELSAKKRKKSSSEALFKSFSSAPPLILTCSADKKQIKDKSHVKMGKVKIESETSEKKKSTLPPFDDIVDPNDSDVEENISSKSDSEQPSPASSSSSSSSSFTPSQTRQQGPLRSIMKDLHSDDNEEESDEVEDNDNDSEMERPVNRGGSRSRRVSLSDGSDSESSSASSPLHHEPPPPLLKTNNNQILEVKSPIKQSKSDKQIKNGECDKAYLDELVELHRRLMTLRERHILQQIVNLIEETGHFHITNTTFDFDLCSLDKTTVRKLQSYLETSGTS
RAD52 inh: RAD52 DNA annealing inhibitors, primary screen, biochemical, FRET, single point, set 2 | DNA repair protein RAD52 homolog (Homo sapiens), P43351 | recombinant RAD52 DNA annealing, FRET fluorescence | inhibition, % at 18.7 µM | 360,000 compounds, 0.46% hits;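 active = every replicate showing at least 50% inhibition; inconclusive = mean inhibition at least 50% but not in every replicate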
dFosB act-2: activators of mouse delta FosB DNA binding, confirmation, biochemical, fluorescence polarization, TAMRA-CDK5 oligo, cherry-picked samples; shares compounds with dFosB act-1; purified delta FosB; normalised: neutral wells 0, positive control 100; activation, % at 24.9 µM; AID 588690, 2011; 2,400 tested, under 10 active;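 active = highest replicate activation at or above 34% and every replicate reaching that threshold; inconclusive = meets only one of the two criteria; inactive = meets neither criterion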;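 note: higher polarization means more probe DNA bound by delta FosB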
Of the large screens only hits and unclear results are named; the others gave an inactive call (follow-up assays come after a bar, where shown). An excerpt weighted towards active compounds, which were near 3.1% of everything screened.

N#Cc1c(N)nc(SCC(=O)NCCc2ccccc2)c(C#N)c1-c1cccs1	dFosB act-1 36 (no result: INS-1E GSIS act, DENV2 CPE, AF4-AF9 inh, RAD52 inh) | dFosB act-2 inactive
O=C(NNC(=O)c1cccs1)c1cccc(F)c1	none
C[C@H]1CN([C@@H](C)CO)S(=O)(=O)c2ccc(C3=CCCC3)cc2O[C@H]1CN(C)C(=O)c1cnccn1	none (no result: dFosB act-1)
C#CCOCCOCCOCCNc1nc(N2CCN(C(=O)[C@H](CCCCN)n3cc([C@@H](N)CC(C)C)nn3)CC2)nc(N2CCN(C(=O)[C@H](CCCCN)n3cc([C@@H](N)CC(C)C)nn3)CC2)n1	dFosB act-1 19 (no result: INS-1E GSIS act, DENV2 CPE, AF4-AF9 inh, RAD52 inh) | dFosB act-2 inconclusive
COc1ccc(C(=O)Nc2nc3ccc4nc(C)sc4c3s2)cc1	dFosB act-1 22.8 (no result: INS-1E GSIS act) | dFosB act-2 inactive
CCCNC(=O)[C@H]1[C@H](CO)[C@H]2Cn3c(ccc(-c4ccccc4F)c3=O)[C@H]2N1C(=O)C1CCC1	none (no result: dFosB act-1, RAD54 branch)
CN(C)C(=O)[C@H]1[C@H](CO)[C@H]2Cn3c(ccc(-c4cccc(F)c4)c3=O)[C@@H]1N2CCc1ccccc1	none (no result: dFosB act-1)
O=C(Cn1c(=O)n(-c2ccccc2)c(=O)c2sccc21)NCc1ccccc1	none
Cc1cnc(NC(=O)c2ccc(-c3ccc([N+](=O)[O-])cc3)o2)s1	dFosB act-1 60 | dFosB act-2 inactive
CCOC(=O)c1oc2ccc(OC)cc2c1NC(=O)CN1CCN(C)CC1	none (no result: INS-1E GSIS act, DENV2 CPE, RAD54 branch, AF4-AF9 inh, RAD52 inh)
COc1ccccc1NC(=O)c1nnn(CC(=O)Nc2ccccc2)c1N	none (no result: INS-1E GSIS act, DENV2 CPE, AF4-AF9 inh, RAD52 inh)
O=C(CSc1nc2ncc(Cl)cc2[nH]1)c1c[nH]c2ccccc12	dFosB act-1 21.5 | dFosB act-2 inactive
O=C(N/N=C/c1cccnc1)c1cc2c(ccc3ccccc32)o1	dFosB act-1 32.0 (no result: INS-1E GSIS act, DENV2 CPE, AF4-AF9 inh, RAD52 inh) | dFosB act-2 inactive
COc1ccc(CN(C)C[C@@H]2Oc3ccc(NC(=O)Cn4cnnn4)cc3CC(=O)N([C@H](C)CO)C[C@@H]2C)cc1	none (no result: dFosB act-1)
N/C(CC(=O)Nc1ccc(F)c(Cl)c1)=N\OC(=O)c1cccs1	dFosB act-1 23 (no result: INS-1E GSIS act, RAD54 branch) | dFosB act-2 inactive
CN(C)CCNc1ccc2nnn3c4ccc(O)cc4c(=O)c1c23	none (no result: RAD54 branch)
COC(=O)COc1ccc(/C=C2\SC(=O)N(CC(=O)Nc3ccccc3F)C2=O)cc1	dFosB act-1 32.7 (no result: INS-1E GSIS act) | dFosB act-2 inactive
CC(=O)c1ccc(NC(=O)c2cccc(N3C(=O)c4ccccc4C3=O)c2)cc1	dFosB act-1 78 (no result: INS-1E GSIS act, DENV2 CPE, AF4-AF9 inh, RAD52 inh) | dFosB act-2 inactive
C[C@H](CO)N1C[C@H](C)[C@H](CN(C)Cc2ccccc2)OCCCC[C@H](C)Oc2ccc(NS(=O)(=O)c3cccs3)cc2C1=O	none (no result: dFosB act-1)
CC(C)Cn1c(N)c(/C=N/NC(=O)c2ccc(Cl)cc2)c(=O)n(C)c1=O	dFosB act-1 18.8, DENV2 CPE inconclusive | dFosB act-2 inactive
Cc1ccc(C)c(Cn2c(=O)n(-c3ccc(CC(=O)NCc4ccco4)cc3)c(=O)c3sccc32)c1	dFosB act-1 30 | dFosB act-2 inactive
C=CCn1c(C)cc(-c2csc(NC(=O)C3CCN(c4ncnc5sc(C)c(C)c45)CC3)n2)c1C	dFosB act-1 30 | dFosB act-2 inactive
C=CCNc1nc(Nc2ccc(OC)cc2)nc(OC)n1	none (no result: DENV2 CPE, AF4-AF9 inh, RAD52 inh)
C[C@@H]1CN([C@@H](C)CO)C(=O)c2cc(-c3cccc(C(=O)N(C)C)c3)cnc2O[C@H]1CN(C)S(=O)(=O)c1ccccc1	none (no result: dFosB act-1)
O=C(CCC(=O)Nc1ccccc1)NNC(=O)C(c1ccccc1)c1ccccc1	dFosB act-1 42.1 (no result: DENV2 CPE, AF4-AF9 inh, RAD52 inh) | dFosB act-2 inactive
COc1ccc(C(=O)Cc2ccccc2)cc1OC	none (no result: DENV2 CPE, AF4-AF9 inh, RAD52 inh)
O=C(COc1ccc(S(=O)(=O)N2CCCCC2)cc1Cl)N1CCCC1	none
O=C(COC(=O)c1ccc2ncsc2c1)NCc1ccccc1Cl	dFosB act-1 24 | dFosB act-2 inactive
